# Laboratory results reported in PubChem BioAssay (Tox21).
# Results filed as inconclusive are left out. Unmarked numbers belong to inactive results. Calls of active or inactive are those of the source. The call rests on the fitted dose curve; in most records, active means well fitted curve in the direction sought with a large enough effect in the repeat runs; inconclusive means weak or mixed curves; inactive means no such curve, though single readings can be large; an effect the other way counts as inactive or inconclusive.
# Target: Cytochrome P450 2C9 (Homo sapiens) (UniProt P11712)
# Assay: Cytochrome P450 Family 2 Subfamily C Member 9 (CYP2C9) small molecule antagonists: luciferase reporter qHTS assay (AID 1671198); further: potency means the concentration at half of the fitted maximal effect
# Conditions: P450-Glo CYP2C9 enzyme assay, luciferin luminescence; series mostly up to 115 µM; activity change, negative = inhibition: at the top concentration
# In short: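 Enzyme-substrate mix preincubated with compound 10 min at room temperature; reaction started with NADPH regeneration solution, 1 h 37C. Luminescent luciferin product read after 20 min detection reagent.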
# Further: nearly all actives have a fitted effect of over 50% in size.
# On the % scale 0 is the no-effect control and ±100 the full control effect.
# Cytochrome P450 2C9 (Homo sapiens), sequence (P11712 whole entry, looked up): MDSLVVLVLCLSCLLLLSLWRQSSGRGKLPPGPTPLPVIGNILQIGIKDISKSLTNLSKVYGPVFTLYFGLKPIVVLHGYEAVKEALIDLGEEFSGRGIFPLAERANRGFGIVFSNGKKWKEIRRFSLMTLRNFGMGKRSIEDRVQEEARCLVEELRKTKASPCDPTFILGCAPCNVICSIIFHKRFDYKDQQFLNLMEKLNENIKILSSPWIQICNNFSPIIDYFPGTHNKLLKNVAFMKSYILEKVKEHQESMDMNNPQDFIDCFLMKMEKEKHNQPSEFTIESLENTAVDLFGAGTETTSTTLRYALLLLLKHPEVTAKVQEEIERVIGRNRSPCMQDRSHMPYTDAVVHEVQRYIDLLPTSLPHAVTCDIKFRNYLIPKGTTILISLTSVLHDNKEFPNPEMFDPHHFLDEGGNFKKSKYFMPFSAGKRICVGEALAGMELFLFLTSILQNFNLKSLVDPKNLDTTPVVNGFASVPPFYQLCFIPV
Structure (SMILES),"activity change, negative = inhibition",Potency
C=CCCCCCCCCCCCC,-9.55%,
C=C(C)C(=O)OCCOP(=O)(O)OCCOC(=O)C(=C)C,-14.2%,
CC(C)C[C@H](NC(=O)CNC(=O)[C@H](Cc1ccc(O)cc1)NC(=O)[C@H](CO)NC(=O)[C@H](Cc1c[nH]c2ccccc12)NC(=O)[C@H](Cc1cnc[nH]1)NC(=O)[C@@H]1CCC(=O)N1)C(=O)N[C@@H](CCCN=C(N)N)C(=O)N1CCC[C@H]1C(=O)NCC(N)=O (stereo in doubt),2.19% [at 53 µM],
O=C(CS(=O)Cc1ccco1)NC/C=C\COc1cc(CN2CCCCC2)ccn1 (stereo unspecified),-4.49% [at 53 µM],
C=COCCOCCOCCOC=C,-13.6%,
Cc1cccc(OCC(O)CNC(C)(C)C)c1C (stereo unspecified),-4.17% [at 53 µM],
C=C(C)C(=O)OCCNC(C)(C)C,-18.5%,
COP(=O)(OC)OC(c1ccc(Cl)cc1)P(=O)(OC)OC (stereo unspecified),-5.23% [at 53 µM],
Cc1nc2n(c(=O)c1CCN1CCC(c3noc4cc(F)ccc34)CC1)CCC[C@H]2O,0.924% [at 23.6 µM],
CC(C)C(=O)OCc1cccc(OC(=O)[C@@H]2N3C(=O)[C@@H](NC(=O)Cc4ccccc4)[C@H]3SC2(C)C)c1,,12.3 µM (active)
OCCCCC(O)CO (stereo unspecified),,67.2 µM (active)
CC(S)C(=O)NCC(=O)O (stereo unspecified),-2.44% [at 53 µM],
CC/C=C\CC1=C(C)CCC1=O,-20.6%,
CCN1CCc2nc(N)oc2CC1,-5.13% [at 53 µM],
C[C@H](CCC(=O)O)[C@H]1CC[C@H]2[C@@H]3C(=O)C[C@@H]4CC(=O)CC[C@]4(C)[C@H]3CC(=O)[C@]12C,0.694% [at 53 µM],
O=C1c2ccccc2C(=O)C1c1ccccc1,-0.0288% [at 53 µM],
Cc1cc2cc3c(C)cc(=O)oc3c(C)c2o1,-7.88% [at 53 µM],
CC1(CO)CN(c2ccccc2)NC1=O (stereo unspecified),,25.2 µM (active)
Nc1ncnc(Nc2ccccc2)n1,-0.861% [at 53 µM],
C=C(C)C(=O)OCCN(CC)CC,-4.77%,
C=C(C)C1CCC(C)(O)CC1 (stereo unspecified),-9.13%,
CO[C@@H]1[C@@H](OC(N)=O)[C@@H](O)[C@H](Oc2ccc3c(O)c(NC(=O)c4ccc(O)c(CC=C(C)C)c4)c(=O)oc3c2C)OC1(C)C,,11 µM (active)
CCOc1cc(NC(C)=O)ccc1C(=O)OC,-12.1% [at 53 µM],
COCCOCCOCCOCCOCCO,-10.5%,
O=C1c2ccccc2C(=O)c2cc(S(=O)(=O)O)ccc21,,12.7 µM (active)

# Target: Cytochrome P450 1A2 (Homo sapiens) (UniProt P05177)
# Assay: Cytochrome P450 Family 1 Subfamily A Member 2 (CYP1A2) small molecule antagonists: luciferase reporter qHTS assay (AID 1671199); further: potency means the concentration at half of the fitted maximal effect
# Conditions: P450-Glo CYP1A2 enzyme, luciferin luminescence, 1 h; series mostly up to 53 µM; activity change, negative = inhibition: at the top concentration
# In short: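 Human CYP1A2 activity measured with a P450-Glo proluciferin substrate; compounds in DMSO preincubated 10 min at room temperature with enzyme-substrate mix, then NADPH regeneration system added for 1 h. Luciferin detection reagent, 20 min, luminescence read.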
# Cytochrome P450 1A2 (Homo sapiens), sequence (P05177 whole entry, looked up): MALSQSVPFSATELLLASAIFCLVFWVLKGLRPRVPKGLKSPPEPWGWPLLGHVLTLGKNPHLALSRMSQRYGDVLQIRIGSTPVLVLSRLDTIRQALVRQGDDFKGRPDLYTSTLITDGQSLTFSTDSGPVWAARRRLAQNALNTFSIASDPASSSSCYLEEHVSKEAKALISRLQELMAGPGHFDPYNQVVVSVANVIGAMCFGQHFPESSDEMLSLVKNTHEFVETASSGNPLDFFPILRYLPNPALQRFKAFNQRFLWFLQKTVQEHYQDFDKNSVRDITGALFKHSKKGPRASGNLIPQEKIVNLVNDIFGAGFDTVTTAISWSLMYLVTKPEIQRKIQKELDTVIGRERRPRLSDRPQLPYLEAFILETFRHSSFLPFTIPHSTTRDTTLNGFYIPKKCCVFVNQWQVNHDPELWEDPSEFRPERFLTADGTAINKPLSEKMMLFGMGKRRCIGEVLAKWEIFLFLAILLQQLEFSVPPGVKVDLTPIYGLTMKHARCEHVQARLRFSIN
Structure (SMILES),"activity change, negative = inhibition",Potency
C=CCCCCCCCCCCCC,-10% [at 115 µM],
C=C(C)C(=O)OCCOP(=O)(O)OCCOC(=O)C(=C)C,-17% [at 115 µM],
O=C(CS(=O)Cc1ccco1)NC/C=C\COc1cc(CN2CCCCC2)ccn1 (stereo unspecified),-3.22%,
C=COCCOCCOCCOC=C,,35.6 µM (active)
C=C(C)C(=O)OCCNC(C)(C)C,,35.5 µM (active)
FC(F)(F)c1ccccc1-n1ccnc1,,5.49 µM (active)
NCCS,-7.79%,
COP(=O)(OC)OC(c1ccc(Cl)cc1)P(=O)(OC)OC (stereo unspecified),-1.09%,
COc1ccc(-c2cc(=O)c3c(O)cc(O[C@@H]4O[C@H](CO[C@@H]5O[C@@H](C)[C@H](O)[C@@H](O)[C@H]5O)[C@@H](O)[C@H](O)[C@H]4O)cc3o2)cc1O,-7.57%,
Cc1nc2n(c(=O)c1CCN1CCC(c3noc4cc(F)ccc34)CC1)CCC[C@H]2O,13.4% [at 23.6 µM],
C[C@H](N)[C@H](O)c1cccc(O)c1,10.2%,
COc1cc(C(=S)N2CCOCC2)cc(OC)c1OC,-1.64%,
CC(C)C(=O)OCc1cccc(OC(=O)[C@@H]2N3C(=O)[C@@H](NC(=O)Cc4ccccc4)[C@H]3SC2(C)C)c1,1.64%,
OCCCCC(O)CO (stereo unspecified),-13.9% [at 115 µM],
CC(S)C(=O)NCC(=O)O (stereo unspecified),3.02%,
Cc1cccc(C)c1OCC(C)N (stereo unspecified),,1.62 µM (active)
CC/C=C\CC1=C(C)CCC1=O,,31.7 µM (active)
CC(=O)CCCCn1c(=O)c2c(ncn2C)n(C)c1=O,-11.9%,
C[C@@H](O)[C@H]1C(=O)N2C(C(=O)O)=C(SCCN=CN)C[C@H]12,-11.8%,
CCN1CCc2nc(N)oc2CC1,-15.7%,
C[C@H](CCC(=O)O)[C@H]1CC[C@H]2[C@@H]3C(=O)C[C@@H]4CC(=O)CC[C@]4(C)[C@H]3CC(=O)[C@]12C,11.7%,
O=C1c2ccccc2C(=O)C1c1ccccc1,8.4%,
Cc1cc2cc3c(C)cc(=O)oc3c(C)c2o1,,6.45 µM (active)
CC(=C(CCOC(=O)C(C)C)SSC(CCOC(=O)C(C)C)=C(C)N(C=O)Cc1cnc(C)nc1N)N(C=O)Cc1cnc(C)nc1N,6.77%,
CC1(CO)CN(c2ccccc2)NC1=O (stereo unspecified),,35.6 µM (active)
C=C(C)C(=O)OCCN(CC)CC,,35.5 µM (active)
C=C(C)C1CCC(C)(O)CC1 (stereo unspecified),-12.1% [at 115 µM],
CO[C@@H]1[C@@H](OC(N)=O)[C@@H](O)[C@H](Oc2ccc3c(O)c(NC(=O)c4ccc(O)c(CC=C(C)C)c4)c(=O)oc3c2C)OC1(C)C,-28.2%,
CCOc1cc(NC(C)=O)ccc1C(=O)OC,,5.49 µM (active)

# Target: Voltage-gated inwardly rectifying potassium channel KCNH2 (Homo sapiens) (UniProt Q12809)
# Assay: Human Ether-a-go-go-Related Gene (hERG) channel small molecule antagonists: fluorescence cell-based qHTS assay (AID 1671200);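 further: hERG-expressing U2OS cells given a thallium stimulus after FluxOR II dye loading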
# Conditions: hERG-U2OS cells, FluxOR thallium flux fluorescence; series mostly up to 76.8 µM; activity change, negative = inhibition: at the top concentration
# In short: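 Quantitative HTS in hERG-U2OS cells: thallium entry through the channel reports activity, read as continuous 480/540 nm fluorescence over 2 min after stimulus addition.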
# Voltage-gated inwardly rectifying potassium channel KCNH2 (Homo sapiens), sequence (Q12809 whole entry, looked up): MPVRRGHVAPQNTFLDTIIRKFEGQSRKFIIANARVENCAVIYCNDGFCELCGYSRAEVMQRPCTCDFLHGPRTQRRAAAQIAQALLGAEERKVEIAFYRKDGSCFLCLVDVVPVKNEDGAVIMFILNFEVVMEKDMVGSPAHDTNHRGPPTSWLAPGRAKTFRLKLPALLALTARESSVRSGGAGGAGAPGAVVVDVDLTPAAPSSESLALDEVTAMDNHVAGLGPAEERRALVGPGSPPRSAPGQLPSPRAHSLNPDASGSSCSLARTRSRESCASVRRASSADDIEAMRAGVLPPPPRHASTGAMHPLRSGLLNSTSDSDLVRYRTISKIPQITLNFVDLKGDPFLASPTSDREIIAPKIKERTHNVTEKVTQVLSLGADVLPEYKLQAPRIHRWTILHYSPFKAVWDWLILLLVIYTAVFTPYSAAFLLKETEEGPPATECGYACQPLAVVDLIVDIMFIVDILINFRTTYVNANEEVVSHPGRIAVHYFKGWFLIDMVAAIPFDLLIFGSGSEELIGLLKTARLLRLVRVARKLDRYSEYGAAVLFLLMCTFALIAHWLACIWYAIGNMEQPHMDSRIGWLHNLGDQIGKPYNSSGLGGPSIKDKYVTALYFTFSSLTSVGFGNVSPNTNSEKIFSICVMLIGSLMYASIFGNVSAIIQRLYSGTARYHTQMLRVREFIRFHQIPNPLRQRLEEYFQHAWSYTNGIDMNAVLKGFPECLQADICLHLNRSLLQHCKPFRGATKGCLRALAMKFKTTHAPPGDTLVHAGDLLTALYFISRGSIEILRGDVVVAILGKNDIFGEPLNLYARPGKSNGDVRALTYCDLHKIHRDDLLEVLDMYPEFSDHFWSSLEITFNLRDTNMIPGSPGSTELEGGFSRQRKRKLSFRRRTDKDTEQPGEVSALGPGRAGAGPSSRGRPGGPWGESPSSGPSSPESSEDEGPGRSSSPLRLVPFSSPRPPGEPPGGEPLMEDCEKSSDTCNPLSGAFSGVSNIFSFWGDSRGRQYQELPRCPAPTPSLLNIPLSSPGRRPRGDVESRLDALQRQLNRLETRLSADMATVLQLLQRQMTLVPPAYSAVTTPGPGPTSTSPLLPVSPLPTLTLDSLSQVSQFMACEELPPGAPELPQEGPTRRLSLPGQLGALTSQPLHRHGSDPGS
row,Structure (SMILES),"activity change, negative = inhibition"
1,C=CCCCCCCCCCCCC,0.385%
2,C=C(C)C(=O)OCCOP(=O)(O)OCCOC(=O)C(=C)C,2.78%
3,CC(C)C[C@H](NC(=O)CNC(=O)[C@H](Cc1ccc(O)cc1)NC(=O)[C@H](CO)NC(=O)[C@H](Cc1c[nH]c2ccccc12)NC(=O)[C@H](Cc1cnc[nH]1)NC(=O)[C@@H]1CCC(=O)N1)C(=O)N[C@@H](CCCN=C(N)N)C(=O)N1CCC[C@H]1C(=O)NCC(N)=O (stereo in doubt),-0.952% [at 35.3 µM]
4,O=C(CS(=O)Cc1ccco1)NC/C=C\COc1cc(CN2CCCCC2)ccn1 (stereo unspecified),-3.63% [at 35.3 µM]
5,C=COCCOCCOCCOC=C,-1.85%
6,Cc1cccc(OCC(O)CNC(C)(C)C)c1C (stereo unspecified),-15.3% [at 35.3 µM]
7,C=C(C)C(=O)OCCNC(C)(C)C,4.91%
8,FC(F)(F)c1ccccc1-n1ccnc1,0.523% [at 35.3 µM]
9,NCCS,4.34% [at 35.3 µM]
10,COP(=O)(OC)OC(c1ccc(Cl)cc1)P(=O)(OC)OC (stereo unspecified),-1.64% [at 35.3 µM]
11,COc1ccc(-c2cc(=O)c3c(O)cc(O[C@@H]4O[C@H](CO[C@@H]5O[C@@H](C)[C@H](O)[C@@H](O)[C@H]5O)[C@@H](O)[C@H](O)[C@H]4O)cc3o2)cc1O,2.94% [at 35.3 µM]
12,C[C@H](N)[C@H](O)c1cccc(O)c1,3.1% [at 35.3 µM]
13,COc1cc(C(=S)N2CCOCC2)cc(OC)c1OC,3.28% [at 35.3 µM]
14,OCCCCC(O)CO (stereo unspecified),-0.186%
15,CC(S)C(=O)NCC(=O)O (stereo unspecified),5.38% [at 35.3 µM]
16,Cc1cccc(C)c1OCC(C)N (stereo unspecified),-1.58% [at 35.3 µM]

row,Structure (SMILES),"activity change, negative = inhibition"
1,CC/C=C\CC1=C(C)CCC1=O,4.32%
2,CC(=O)CCCCn1c(=O)c2c(ncn2C)n(C)c1=O,1.89% [at 35.3 µM]
3,C[C@@H](O)[C@H]1C(=O)N2C(C(=O)O)=C(SCCN=CN)C[C@H]12,1.57% [at 35.3 µM]
4,CCN1CCc2nc(N)oc2CC1,2.72% [at 35.3 µM]
5,C[C@H](CCC(=O)O)[C@H]1CC[C@H]2[C@@H]3C(=O)C[C@@H]4CC(=O)CC[C@]4(C)[C@H]3CC(=O)[C@]12C,4.98% [at 35.3 µM]
6,O=C1c2ccccc2C(=O)C1c1ccccc1,0.456% [at 35.3 µM]
7,Cc1cc2cc3c(C)cc(=O)oc3c(C)c2o1,-2.26% [at 35.3 µM]
8,CC(=C(CCOC(=O)C(C)C)SSC(CCOC(=O)C(C)C)=C(C)N(C=O)Cc1cnc(C)nc1N)N(C=O)Cc1cnc(C)nc1N,-25% [at 35.3 µM]
9,CC1(CO)CN(c2ccccc2)NC1=O (stereo unspecified),10.3%
10,Nc1ncnc(Nc2ccccc2)n1,11.3% [at 35.3 µM]
11,C=C(C)C(=O)OCCN(CC)CC,-1.6%
12,C=C(C)C1CCC(C)(O)CC1 (stereo unspecified),0.754%
13,CO[C@@H]1[C@@H](OC(N)=O)[C@@H](O)[C@H](Oc2ccc3c(O)c(NC(=O)c4ccc(O)c(CC=C(C)C)c4)c(=O)oc3c2C)OC1(C)C,-0.0643% [at 35.3 µM]
14,CCOc1cc(NC(C)=O)ccc1C(=O)OC,0.0521% [at 35.3 µM]
15,COCCOCCOCCOCCOCCO,0.184%
16,O=C1c2ccccc2C(=O)c2cc(S(=O)(=O)O)ccc21,-3.63%
